BaF3 parental – parental Ba/F3 cell viability inhibition, counter-screen for JAK2V617F inhibitor project, murine pro-B, CellTiter-Glo luminescence. CellTiter-Glo ATP luminescence. inhibition, % at 5.6 µM. hit rate 1.1% among 220,000. AID 1486, 2009;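 active means inhibition above a per-campaign cutoff, the mean inhibition of all tested compounds plus 3 SD, cut at about 27% in these data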;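 further: 0% = DMSO wells and 100% = JAK Inhibitor I control wells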
Ba/F3 V617F tox – reduced viability of JAK2V617F-dependent Ba/F3 cells, primary screen, JAK2V617F inhibitor project, cell-based, Ba/F3 EpoR-JAK2V617F, luminescence; ATP luminescence; inhibition, % at 5.6 µM; hit rate 1.1% among 220,000; AID 1446, 2008;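 active means inhibition above the campaign mean plus 3 SD over all tested compounds, cut at about 24% in these data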;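 further: cytokine-independent growth of Ba/F3 cells driven by EpoR plus mutant JAK2; 0% = DMSO-treated cells and 100% = JAK inhibitor I control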
IEC-6 cytotox – cytotoxicity in IEC-6 intestinal epithelial cells, primary screen, cytotoxicity control for KLF5 inhibitor project, cell-based, luminescence; hit rate 0.78% among 290,000; AID 1825, 2009; IEC-6 cytotoxicity, luminescence viability; inhibition, % at 5 µM; in the data active means inhibition above about 22%;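 further: 0% = plate median of test compound wells and 100% = cytotoxic reference compound wells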
APP 5UTR inh – inhibitors of APP translation via 5'UTR reporter, primary screen, APP 5'UTR luciferase, SH-SY5Y cells | SH-SY5Y APP 5'UTR-luciferase reporter, luminescence | hit rate 0.82% among 190,000 | inhibition, % at 2 µM;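 active means inhibition above a set limit, derived from the sample mean plus 3 SD, cut at about 45% in these data; inconclusive means one replicate passes the limit while the other fails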
aSyn UTR inh – MLPCN primary screen, SNCA 5' untranslated region; alpha-synuclein 5'UTR reporter, inhibitor activity; inhibition, % (tested at 7.5 µM); AID 1813, 2009; hit rate 0.82% among 300,000; in the data active means inhibition above about 60%; inconclusive means no clear call, values can overlap the other calls;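 further: H4 neuroglioblastoma cells stably carrying SNCA 5'UTR luciferase fusion; 0% = DMSO wells and 100% = positive control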
KLF5 inh – KLF5 expression inhibitors, primary screen, DLD-1 cells, luminescence; inhibition, % at 5 µM; hit rate 0.23% among 290,000; DLD-1 KLF5 promoter-luciferase reporter;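 active means inhibition above a per-plate limit of that plate's mean compound inhibition plus 3 SD, cut at about 60% in these data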;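 further: 0% = DMSO wells and 100% = LY294002 at 200 µM; higher means less KLF5 promoter-driven luciferase light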
An asterisk follows results filed as active; u = inconclusive; x = no result shown. A selection: hits, their analogues and other compounds. The true share with any hit is near 2.2%.

SMILES	BaF3 parental	Ba/F3 V617F tox	IEC-6 cytotox	APP 5UTR inh	aSyn UTR inh	KLF5 inh
CCOc1ccc2c(c1)OC(c1ccc(C)cc1)(C(F)(F)F)NC2=O (stereo not given)	51.3*	58.0*	42.4*	94.7*	95.8*	-7.4
O=C(/C=C/c1ccccc1)c1ccc2c(c1)OCCCCO2	-0.2	0.3	1.3	-147.0	-197.6	-79.8
Cc1nc2ccc3nc(NC(=O)C4COc5ccccc5O4)sc3c2s1 (stereo not given)	3.6	0.9	3.4	10.3	3.1	-1.1
CCOc1ccccc1/C=N/NC(=O)c1c(C)nc2ccc(Br)cn12	x	x	12.0	x	11.0	-18.9
CCOC(=O)N1CCN(Cc2ccccc2Cl)CC1	1.3	1.2	1.8	-15.3	x	-8.2
COc1ccc(C(C)=O)cc1COC(=O)c1ccc(N)c([N+](=O)[O-])c1	-3.0	-3.7	30.7*	6.0	18.4	1.6
Oc1ccccc1/C=N/Nc1ccccc1	3.9	0.3	0.6	-37.7	-133.2	-6.0
CC(=O)Nc1ccc(NC(=O)/C(Cl)=C/c2ccccc2)cc1	93.1*	2.0	7.0	-81.7	-117.5	-26.2
COc1ccc(Nc2ncnc3ccccc23)c(OC)c1	5.1	-0.6	4.1	-3.9	-8.1	-36.3
O=C(Nc1ncc(Cc2ccc(SC(F)F)cc2)s1)c1ccccc1	3.4	-1.8	0.8	86.2*	67.7*	2.8
Cc1cccc(C)c1NC(=O)c1cccc(N2C(=O)C3CCC(C)CC3C2=O)c1 (stereo not given)	x	x	-1.9	x	10.1	-20.9
Cc1cccc(OCc2nnc(SCCC(=O)O)n2-c2ccccc2)c1	x	x	-2.1	x	10.6	-16.1
Cc1cccc(NC(=S)/N=C(\N)Nc2nc(C)c3ccc(C)cc3n2)c1	39.0*	34.5*	4.6	-23.7	-15.2	-110.5
c1ccc(CN2CCC(Nc3nc(-c4ccccc4)nc4ccccc34)CC2)cc1	4.1	-2.2	0.2	11.3	72.0*	-13.7
Cc1ccc(S(=O)(=O)CC2CSc3nc4ccccc4n32)cc1 (stereo not given)	72.2*	58.1*	10.0	x	-12.6	41.6
COc1ccc(CCNS(=O)(=O)c2ccc(N3CCCC3=O)cc2)cc1	3.2	-3.4	-1.8	-5.3	-19.3	-41.6
CC(C)NC(=O)COc1coc(CN2CCN(c3ccccc3F)CC2)cc1=O	x	x	-11.4	x	-0.6	-1.2
COc1ccc(C(=O)O/N=C(\N)c2ccccc2)cc1	x	x	1.6	x	-82.4	-130.5
CC(C)(C)C(=O)CN1C2=NCCCN2c2ccccc21	x	x	4.1	x	9.2	-36.7
CCN1CCN(C(=S)c2ccc(-c3ccccc3)cc2)CC1	2.2	2.0	-1.8	-7.4	65.8*	-15.3
COC(=O)c1sc2ccccc2c1NC(=O)c1ccc(S(=O)(=O)N2CC(C)CC(C)C2)cc1 (stereo not given)	0.9	-1.5	8.9	4.8	18.4	2.1
O=C(O)CCN1C(=O)C2C3C=CC(C2C1=O)C1C(=O)N(CCC(=O)O)C(=O)C31 (stereo not given)	x	x	-1.0	x	4.3	-33.2
N#Cc1c(-c2ccccc2)c(-c2ccccc2)nn(CC(=O)NNC(=O)Nc2ccccc2)c1=O	43.2*	19.6	15.5	3.1	-91.8	23.7
C/C(=N\NC(=O)c1c(Br)c(C)nn1C)c1cccc(NC(=O)C2CCC2)c1	4.7	2.8	4.0	-7.6	-36.9	-40.8
O=C(NCCN1CCOCC1)NC1(C(F)(F)F)Oc2ccc(Cl)cc2O1 (stereo not given)	28.6*	43.8*	-6.7	49.5*	-61.1	-13.9
SMILES	BaF3 parental	Ba/F3 V617F tox	IEC-6 cytotox	APP 5UTR inh	aSyn UTR inh	KLF5 inh
CC(=O)Cn1ncc(Br)c(Br)c1=O	-3.3	5.3	101.7*	96.6*	-87.4	-33.1
CCNC(=S)N=Nc1c(O)[nH]c2ccc(C(C)C)cc12	7.3	0.7	0.8	5.5	63.2*	-10.7
Cn1c(N)c(C(=O)COC(=O)CC2CC3CCC2C3)c(=O)n(C)c1=O (stereo not given)	59.7*	-0.8	6.5	-11.5	5.9	-9.1
COc1ccc(/C=C/C(=O)c2cc(F)ccc2OC(=O)c2ccc(OC)c(OC)c2)cc1OC	3.4	1.6	0.3	-3.7	9.4	-22.4
CCOc1ccc(CC(=O)NNC(=S)NC)cc1Br	1.1	-1.3	-1.5	x	28.9	-18.2
Cc1cc(C)c[n+](C(C)C(=O)c2ccc(-c3ccccc3)cc2)c1 (stereo not given)	65.0*	66.4*	-2.4	6.4	12.0	-29.8
Cc1cc(C)c(C)c(S(=O)(=O)NCCCN2CCOCC2)c1C	90.3*	3.9	3.8	10.8	-16.8	-21.2
c1ccc(CCc2nc3ccccc3[nH]2)cc1	3.1	-1.3	-5.3	-57.8	-120.2	-93.2
O=C(COC(=O)c1ccc(Cl)nc1)Nc1ccc2c(c1)OCO2	6.7	-2.1	-5.1	-5.1	-10.2	-10.7
N#C/C(=C\c1cn(Cc2cccc(F)c2)c2ccccc12)C(=O)NCc1ccco1	2.3	-2.6	2.7	-7.4	64.5*	-1.1
CCCCOc1ccc(C(O)C(CN2CCCCC2)c2ccccc2)cc1 (stereo not given)	11.1	-1.8	-5.1	3.7	-26.7	-14.2
Cc1ccc(C2Cc3cc(O)c(O)cc3CN2)cc1 (stereo not given)	x	x	x	x	89.0*	x
COc1cccc(/C=N/NC(=O)N/N=C/c2cccc(OC)c2O)c1O	x	x	-5.5	x	u	-53.6
CN(C)c1ccc(/C=C/c2ccc3ccccc3n2)cc1	22.1	15.2	21.1	x	89.1*	104.5*
CCOC(=O)C1=C(C)C2C3C(=O)N(c4cc(C)ccc4C)C(=O)C3C1(C)C1C(=O)N(c3cc(C)ccc3C)C(=O)C21 (stereo not given)	10.1	0.9	1.9	75.3*	-28.4	-48.3
O=c1c2ccccc2oc2cc(C#CC3(O)CCCCC3)ccc12	x	x	x	x	77.3*	x
CC(C)CCNC(=O)NC(=O)COc1ncnc2sccc12	96.0*	-4.9	-5.8	4.6	21.6	-4.1
CC1=CC(C)(C)N(S(=O)(=O)c2ccc(C)cc2)c2ccc(C)cc21	36.5*	50.5*	10.2	50.0*	39.8	44.5
N/C(=N\OC(=O)c1ccc(Cl)cc1[N+](=O)[O-])c1ccccn1	x	x	7.4	x	-165.1	-111.2
COc1cc(/C=C2/NC(=O)N(Cc3ccccc3F)C2=O)ccc1O	65.4*	85.3*	3.8	36.0	-3.3	-14.7
Cn1c(=O)c(=O)n(C)c2cc(S(=O)(=O)N3CCc4ccccc43)ccc21	30.6*	-2.4	2.3	-11.2	12.0	25.1
COc1ccc(N(CC(=O)N2CCC(C(N)=O)CC2)S(=O)(=O)c2ccccc2)cc1	x	x	5.9	x	10.2	-6.7
Cc1ncc(CO)c(/C=N/Nc2ccc(C(F)(F)F)cn2)c1O	x	x	-3.0	x	87.6*	52.0
COc1cc2nc(SCc3ccc(F)cc3)n(Cc3cccs3)c(=N)c2cc1OC	8.9	-0.7	-2.8	12.3	1.9	3.2
COc1cccc(CN(C)C(=O)c2cc(COc3ccc4ncccc4c3)on2)c1	71.3*	54.5*	13.9	9.2	-15.4	-31.7
COc1cc2c(cc1OC)C(c1ccccc1N)=NCC2	47.4*	38.5*	1.4	x	-1.2	-0.7
CCOc1ccc(NC(=O)CC)cc1	5.0	-1.8	-1.9	9.1	16.1	-12.1
